Reference: PubChem BioAssay AID1159580 (chemical genetic matrix, 2015)
Several values for one entry are separate records, joined by “and”; a condition that tells them apart may be missing. Equal values may be shown once. Among all 5,500 compounds or so, about 2,000 (36%) were called active. Roughly 18% stayed inconclusive and do not appear here. No stated cut-off is given here; in the data, active means normalized growth mostly below about 0.91 (no sharp cut-off); inconclusive means no clear call, values can overlap the other calls; inactive means mostly above about 0.92. Some of the results follow.

Assay: chemical genetic growth profiling, strain panel (AID 1159580);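 further: tested at 20 µM; growth read once vehicle control cultures reached saturation at 30 °C; 1 = growth at the plate median or of vehicle wells; lower values mean less growth of the strain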
Settings: growth OD

Measured: normalized growth

COC(=O)COc1ccc(Cl)cc1Cl
inactive: S. cerevisiae deletion strains, locus YAL013W, strain DEP1, hits give low values 1 | S. cerevisiae deletion strains, locus YBR021W, strain FUR4, hits give low values 1.01 | S. cerevisiae deletion strains, locus YBR229C, strain ROT2, hits give low values 1.01 | S. cerevisiae deletion strains, locus YCL029C, strain bik1, hits give low values 1.02 | S. cerevisiae deletion strains, locus YDL035C, strain GPR1, hits give low values 1.02 | S. cerevisiae deletion strains, locus YDL074C, strain BRE1, hits give low values 1.03 | S. cerevisiae deletion strains, locus YDL101C, strain DUN1, hits give low values 1.01 | S. cerevisiae deletion strains, locus YDL134C, strain PPH21, hits give low values 1.01 | S. cerevisiae deletion strains, locus YDL185W, strain tfp1, hits give low values 1.01 | S. cerevisiae deletion strains, locus YDL192W, strain arf1, hits give low values 1.02 | S. cerevisiae deletion strains, locus YDR101C, strain arx1, hits give low values 1.02 | S. cerevisiae deletion strains, locus YDR150W, strain NUM1, hits give low values 1 | S. cerevisiae deletion strains, locus YDR162C, strain NBP2, hits give low values 0.996 | S. cerevisiae deletion strains, locus YDR318W, strain mcm21, hits give low values 1.02 | S. cerevisiae deletion strains, locus YDR388W, hits give low values 1.02 | S. cerevisiae deletion strains, locus YDR502C, strain sam2, hits give low values 1.02 | S. cerevisiae deletion strains, locus YEL061C, strain CIN8, hits give low values 1 | S. cerevisiae deletion strains, locus YER110C, hits give low values 1.01 | S. cerevisiae deletion strains, locus YER155C, strain BEM2, hits give low values 1 | S. cerevisiae deletion strains, locus YER167W, strain BCK2, hits give low values 1 | S. cerevisiae deletion strains, locus YGL078C, strain dbp3, hits give low values 1.01 | S. cerevisiae deletion strains, locus YGL086W, strain mad1, hits give low values 1 | S. cerevisiae deletion strains, locus YGL248W, strain PDE1, hits give low values 1.01 | S. cerevisiae deletion strains, locus YGR078C, strain PAC10, hits give low values 1.02 | S. cerevisiae deletion strains, locus YGR135W, strain pre9, hits give low values 1.02 | S. cerevisiae deletion strains, locus YGR229C, strain SMI1, hits give low values 1.01 | S. cerevisiae deletion strains, locus YGR252W, strain gcn5, hits give low values 1.04 | S. cerevisiae deletion strains, locus YHR030C, strain SLT2, hits give low values 1.01 and 1.04 | S. cerevisiae deletion strains, locus YHR079C, strain IRE1 (second series), hits give low values 1.01 | S. cerevisiae deletion strains, locus YHR079C, strain IRE1, hits give low values 1.03 | S. cerevisiae deletion strains, locus YHR094C, strain hxt1, hits give low values 1.02 | S. cerevisiae deletion strains, locus YHR129C, strain ARP1, hits give low values 1.01 | S. cerevisiae deletion strains, locus YHR200W, strain rpn10, hits give low values 1.01 | S. cerevisiae deletion strains, locus YIL066C, strain RNR3, hits give low values 1.02 | S. cerevisiae deletion strains, locus YIL073C, strain SPO22, hits give low values 1.08 | S. cerevisiae deletion strains, locus YIL125W, strain kgd1, hits give low values 1.01 | S. cerevisiae deletion strains, locus YIR030C, strain dcg1, hits give low values 1.02 | S. cerevisiae deletion strains, locus YJL095W, strain BCK1, hits give low values 1 and 1.05 | S. cerevisiae deletion strains, locus YJL134W, strain LCB3, hits give low values 1 | S. cerevisiae deletion strains, locus YJL168C, strain set2, hits give low values 1.02 | S. cerevisiae deletion strains, locus YJL187C, strain SWE1 (second series), hits give low values 1.01 | S. cerevisiae deletion strains, locus YJR043C, strain POL32, hits give low values 1.01 | S. cerevisiae deletion strains, locus YJR066W, strain TOR1, hits give low values 0.975 | S. cerevisiae deletion strains, locus YJR075W, strain HOC1, hits give low values 1.01 | S. cerevisiae deletion strains, locus YKL009W, strain mrt4, hits give low values 1.03 | S. cerevisiae deletion strains, locus YKL068W, hits give low values 1.01 | S. cerevisiae deletion strains, locus YKL085W, strain MDH1 (second series), hits give low values 0.993 | S. cerevisiae deletion strains, locus YKL085W, strain MDH1, hits give low values 0.993 | S. cerevisiae deletion strains, locus YKL190W, strain CNB1, hits give low values 1.01 | S. cerevisiae deletion strains, locus YKR001C, strain vps1, hits give low values 1.04 | S. cerevisiae deletion strains, locus YLR039C, strain RIC1, hits give low values 1.02 | S. cerevisiae deletion strains, locus YLR058C, strain SHM2, hits give low values 1.02 | S. cerevisiae deletion strains, locus YLR102C, strain apc9, hits give low values 1.01 | S. cerevisiae deletion strains, locus YLR113W, strain HOG1, hits give low values 0.974 | S. cerevisiae deletion strains, locus YLR262C, strain YPT6, hits give low values 1.06 | S. cerevisiae deletion strains, locus YLR268W, strain sec22, hits give low values 1.03 | S. cerevisiae deletion strains, locus YLR330W, strain CHS5, hits give low values 1.01 | S. cerevisiae deletion strains, locus YLR342W, strain FKS1 (second series), hits give low values 1.01 | S. cerevisiae deletion strains, locus YLR371W, strain rom2, hits give low values 1.01 | S. cerevisiae deletion strains, locus YLR418C, strain cdc73, hits give low values 1.04 | S. cerevisiae deletion strains, locus YML016C, strain PPZ1, hits give low values 1.01 | S. cerevisiae deletion strains, locus YML032C, strain rad52, hits give low values 1.02 | S. cerevisiae deletion strains, locus YML124C, strain tub3, hits give low values 1.02 | S. cerevisiae deletion strains, locus YMR078C, strain ctf18, hits give low values 1.03 | S. cerevisiae deletion strains, locus YMR223W, strain ubp8, hits give low values 1.02 | S. cerevisiae deletion strains, locus YMR263W, strain SAP30, hits give low values 1 | S. cerevisiae deletion strains, locus YMR307W, strain GAS1, hits give low values 1.02 | S. cerevisiae deletion strains, locus YNL067W, strain RPL9B, hits give low values 1 | S. cerevisiae deletion strains, locus YNL128W, strain TEP1, hits give low values 1.01 | S. cerevisiae deletion strains, locus YNL153C, strain GIM3, hits give low values 1.01 | S. cerevisiae deletion strains, locus YNL183C, strain NPR1, hits give low values 0.969 | S. cerevisiae deletion strains, locus YNL233W, strain BNI4, hits give low values 1 | S. cerevisiae deletion strains, locus YNL250W, strain rad50, hits give low values 1.01 | S. cerevisiae deletion strains, locus YNL271C, strain bni1, hits give low values 1 | S. cerevisiae deletion strains, locus YNL298W, strain CLA4, hits give low values 1.04 | S. cerevisiae deletion strains, locus YNL307C, strain MCK1, hits give low values 1.03 | S. cerevisiae deletion strains, locus YNL322C, strain KRE1, hits give low values 1.01 | S. cerevisiae deletion strains, locus YNR052C, strain pop2, hits give low values 1.03 | S. cerevisiae deletion strains, locus YOL006C, strain TOP1, hits give low values 1.02 | S. cerevisiae deletion strains, locus YOL012C, strain htz1 1.19 | S. cerevisiae deletion strains, locus YOL147C, strain pex11, hits give low values 1.01 | S. cerevisiae deletion strains, locus YOR061W, strain CKA2, hits give low values 0.997 | S. cerevisiae deletion strains, locus YOR069W, strain VPS5, hits give low values 1 | S. cerevisiae deletion strains, locus YOR136W, strain idh2, hits give low values 1.02 | S. cerevisiae deletion strains, locus YOR144C, strain elg1, hits give low values 1.02 | S. cerevisiae deletion strains, locus YOR184W, strain ser1, hits give low values 1.03 | S. cerevisiae deletion strains, locus YOR231W, strain MKK1, hits give low values 1.04 | S. cerevisiae deletion strains, locus YOR316C, strain cot1, hits give low values 1.01 | S. cerevisiae deletion strains, locus YPL055C, strain LGE1, hits give low values 1.02 | S. cerevisiae deletion strains, locus YPL241C, strain CIN2, hits give low values 1 | S. cerevisiae deletion strains, locus YPL256C, strain CLN2, hits give low values 1.05 | S. cerevisiae deletion strains, locus YPR119W, strain clb2, hits give low values 1.01 | S. cerevisiae deletion strains, locus YPR141C, strain kar3, hits give low values 1.01 | S. cerevisiae deletion strains, locus YPR163C, strain tif3, hits give low values 1.02 | S. cerevisiae deletion strains, locus YPR167C, strain met16, hits give low values 1.01 | S. cerevisiae deletion strains, strain wtn01, hits give low values 1.01 | S. cerevisiae strains, strain wild type, hits give low values 1
